Results published in PubChem BioAssay AID1347414 (National Center for Advancing Translational Sciences (NCATS), 2020).
Records with an inconclusive call do not appear. Entries that show only a call come without a potency. Activity calls are given as the source filed them. Calls come from the whole dose curve; as a rule, active = well fitted inhibition curve with a large enough effect; inconclusive = small, poorly fitted or top-dose-only effect; inactive = no such curve, though single readings can be large or run the other way.

assay: qHTS to identify inhibitors of the type 1 interferon - major histocompatibility complex class I in skeletal muscle: Secondary screen by immunofluorescence; details: C25cl48 myoblasts, IFN-b induced HLA-ABC immunofluorescence, 24 h, Viability; series mostly up to 49.8 µM; note: nearly all actives have a fitted effect of over 70% in size
How it was run: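 Immortalized human myoblasts C25cl48 were stimulated with 4.0 ng/ml IFN-beta and exposed to an 11-point 1:3 compound titration, top 50 uM, for 24 h at 37 C. They were then fixed and immunostained for HLA-ABC, and quantified by laser scanning cytometry.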
Potency is the fitted concentration of half-maximal effect.

Row | SMILES | Potency
1 | COc1cccc2c1C(=O)c1c(O)c3c(c(O)c1C2=O)C[C@@](O)(C(=O)CO)C[C@@H]3O[C@H]1C[C@H](N)[C@@H](O)[C@H](C)O1 | inactive
2 | C[C@@]12O[C@@H](C[C@]1(O)CO)n1c3ccccc3c3c4c(c5c6ccccc6n2c5c31)CNC4=O | inactive
3 | O=C(/C=C/c1cccc(S(=O)(=O)Nc2ccccc2)c1)NO | inactive
4 | CC[C@H](CC#N)OC(=O)N[C@@H](C)c1cccc(NC(=O)Nc2ccc(-c3cnco3)c(OC)c2)c1 | inactive
5 | COC(=O)c1nc(Cl)c(Cl)nc1N | 9.13 µM (active)
6 | CC[C@]1(O)C[C@H]2CN(CCc3c([nH]c4ccccc34)[C@@](C(=O)OC)(c3cc4c(cc3OC)N(C=O)[C@H]3[C@@](O)(C(=O)OC)[C@H](OC(C)=O)[C@]5(CC)C=CCN6CC[C@]43[C@@H]65)C2)C1 | inactive
7 | CC1(C)CC(=O)c2c(C(F)(F)F)nn(-c3ccc(C(N)=O)c(NC4CCC(OC(=O)CN)CC4)c3)c2C1 (configuration not stated) | inactive
8 | CC(=O)c1cnc2ccc(-c3cc(Cl)c(O)c(Cl)c3)nc2c1NC1CCC(CN(C)C)CC1 (configuration not stated) | 14.5 µM (active)
9 | Cc1ccc2nc(NCCN)c3ncc(C)n3c2c1 | inactive
10 | COc1cccc(-c2cc(F)ccc2[C@H]2Cc3nc(N)nc(C)c3C(=O)N2)n1 | inactive
11 | CC(C)(C)c1nc2c3cc[nH]c(=O)c3c3cc(F)ccc3c2[nH]1 | inactive
12 | Nc1nc(Nc2ccc(S(N)(=O)=O)cc2)nn1C(=O)c1c(F)cccc1F | inactive
13 | CN1CCN(C(=O)c2ccc3cc(CCNc4ncnc5ccc(C#N)cc45)ccc3c2)CC1 | inactive
14 | C[C@@H]1CCN(C(=O)CC#N)C[C@@H]1N(C)c1ncnc2[nH]ccc12 | inactive
15 | O=C1CN2Cc3c(ccc(Cl)c3Cl)N=C2N1 | inactive
16 | CC(C)c1cnn2c(NCc3ccccc3)cc(N[C@@H](CO)[C@H](O)CO)nc12 | inactive
17 | Cc1[nH]c2ccccc2c1CCNCc1ccc(/C=C/C(=O)NO)cc1 | inactive
18 | CC(C)c1c2cc(-c3ccnc(NC4CCC(NC5CCOCC5)CC4)n3)ccc2nn1C (configuration not stated) | inactive
19 | O=C(Nc1cn[nH]c1-c1nc2ccc(CN3CCOCC3)cc2[nH]1)NC1CC1 | inactive

Row | SMILES | Potency
20 | N#CCC1(n2cc(-c3ncnc4[nH]ccc34)cn2)CN(C2CCN(C(=O)c3ccnc(C(F)(F)F)c3F)CC2)C1 | inactive
21 | Cc1ccc([N+](=O)[O-])cc1S(=O)(=O)N(C)/N=C/c1cnc2ccc(Br)cn12 | inactive
22 | O=C(CCCCCCC(=O)Nc1ccccc1)NO | inactive
23 | CN(C)Cc1c(C(=O)NCCOc2ccc(C(=O)NO)cc2)oc2ccccc12 | inactive
24 | CC(=O)OCC(=O)[C@@]1(O)CC[C@H]2[C@@H]3CCC4=CC(=O)C=C[C@]4(C)[C@H]3[C@@H](O)C[C@@]21C | inactive
25 | CC(C)CC(=O)Nc1n[nH]c2c1CN(C(=O)C1CCN(C)CC1)C2(C)C | inactive
26 | CC1(COc2ccc3c(c2)ncn3-c2ccc3cccc(N4CCC(N)CC4)c3n2)COC1 | 7.26 µM (active)
27 | COc1ccc(-c2ccc3ncc4c(c3c2)n(-c2ccc(N3CCNCC3)c(C(F)(F)F)c2)c(=O)n4C)cn1 | 1.02 µM (active)
28 | Cc1ccc(-c2ncn(-c3ccc(Nc4nccc(-c5cccc(N6CCOCC6)c5)n4)cc3)n2)cn1 | inactive
29 | CNC(=O)c1cc(Oc2ccc(NC(=O)Nc3cc(C(C)(C)C)nn3-c3ccc4ncccc4c3)c(F)c2)ccn1 | inactive
30 | Cn1cc(CNCC2CCN(c3ncc(C(=O)NO)cn3)CC2)c2ccccc21 | inactive
31 | CC(C)C[C@H](NC(=O)[C@H](Cc1ccccc1)NC(=O)c1cnccn1)B(O)O | inactive
32 | CN(C)c1ccc(C(=O)NCCCCCCC(=O)NO)cc1 | inactive
33 | CN(Cc1ccc(/C=C/C(=O)NO)cc1)CC12CC3CC(CC(C3)C1)C2 | inactive
34 | CC(=O)c1ccc2c(c1)c1cc(C(C)=O)ccc1n2CCNC(C)C | inactive
35 | C#Cc1cccc(Nc2ncnc3cc(OC)c(OCCCCCCC(=O)NO)cc23)c1 | inactive
36 | O=[N+]([O-])c1ccc2c(c1)S(=O)(=O)C=C2 | 5.14 µM (active)
37 | O=C(/C=C/C#Cc1cccc(NS(=O)(=O)c2ccccc2)c1)NO | inactive
